The results in this text go back to PubChem BioAssay AID1259343 (VanderVen Lab, College of Veterinary Medicine, Cornell …, 2017).

What is called inhibition is the drop in the measured response relative to a control, in per cent.

Out of some 6,200 compounds screened, about 2,900 (47%) were called active. The set was probably picked from earlier hits. This is one part of the list. Unmarked numbers belong to inactive results. Cut-off read from the data, not from the text of the source: active = inhibition above about 50%; inactive = the rest.

The nature of this experiment: Mycobacterium tuberculosis growth inhibition, primary screen (AID 1259343). The settings on record: inhibition: at 10 µM, hits give high values; outcome: 10 uM.
Turning to `O=c1cc2c(nn1Cc1ccc(Br)cc1F)CCCC2`, the inhibition is -5.6%. With `CC(NC(=O)c1cc(Cl)ccn1)c1cccc(OC(F)F)c1` (stereo not given), the inhibition is 70.3% (active). In the case of `C=CCN(Cc1ccccc1)C(=O)c1cnn2c1[nH]c(=O)c1ccccc12` it was 79.8% (active). The value for `O=C(Cc1csc(COc2ccc(Cl)cc2)n1)NC12CC3CC(CC(C3)C1)C2` was 49.5%; that for `S=c1[nH]nc(Cc2ccccc2)o1` was -26.6%.

Take `CN(CCCOc1ccccc1Cl)S(=O)(=O)NCc1ccccc1`: the inhibition is 56.2% (active). The value for `Cc1ccc(-n2nc(C)c3c(=O)c(C(=O)N4c5ccccc5CC4C)c[nH]c32)cc1` (stereo not given) was 54.2% (active); that for `COC(=O)c1ccc2c(c1)S(=O)(=O)N(C1CCCCC1C)C2=O` (stereo not given) was 81.4% (active); that for `NC(Cc1ccccc1)c1csc(Nc2ccc(C(F)(F)F)cn2)n1` (stereo not given) was 86.1% (active). The value for `CN1CCC(CNc2ccc3ncc(-c4cccc(OC(F)(F)F)c4)n3n2)CC1` was 44.6%.

Regarding `NC(Cc1cnc[nH]1)C(=O)Nc1ccc2ccccc2c1` (stereo not given), the inhibition was 72.9% (active). In the case of `O=C(C=Cc1ccco1)NC12CC3CC(CC(C3)C1)C2` it was 67.6% (active); in that of `Clc1ccc(OCCN2CCc3ccccc3C2)cc1`, 87.5% (active). In the case of `CN(C)CC[C@H](c1ccc(Cl)cc1)c1ccccn1` it was 35.8%; in that of `COc1cccc(-n2cc(CN(C)Cc3cc4ccccc4[nH]3)cn2)c1`, 41.5%; in that of `Cc1ccc(Cn2nc(-c3ccccc3)ccc2=O)cc1`, 70.6% (active). In the case of `N#Cc1c(F)cccc1NCc1csc(C2CC2)n1` it was 57.3% (active); in that of `O=C(CCc1nc2ccccc2o1)N1CC=C(c2ccccc2)CC1`, 29.9%; in that of `c1csc(Cn2nnnc2Sc2ncnc3sccc23)c1`, -23.8%. With `Cc1cnc(C)c(N2CCN(Cc3cc(C#CCO)cs3)CC2)n1`, the inhibition was 39%.

Consider `CC1(C)Oc2ccc(NC(=O)c3ccnc(NC4CC4)c3)cc2O1`, for which the inhibition was -11.8%.

Take `O=C(CCCc1ccc(Cl)cc1)N1CCCC(CO)(Cc2ccc(F)cc2F)C1` (stereo not given): the inhibition was 18.9%.

In the case of `Nc1nc(-c2ccccc2Cl)co1`, the inhibition was 12%. In the case of `Cn1c(=NN=CC(Cl)=Cc2ccccc2)sc2ccccc21` it was 88.7% (active); in that of `Cc1ccc(Nc2nc(-c3ccccc3)nc(Cl)c2N)cc1`, 45.9%; in that of `CCOc1ccc2cc(C(=O)C(C#N)C(=O)c3ccsc3)[nH]c2c1` (stereo not given), 12.1%. The value for `CC(C)(CC(=O)O)CC(=O)N1CCC2(CC1)OCc1cc(-c3ccc(C(F)(F)F)cc3)ccc1O2` was 58% (active); that for `Cc1nc2sc3c(c2c(=O)n1NC(=S)NC(=O)C12CC4CC(CC(C4)C1)C2)CCCC3` was 67.3% (active). `CC(C)(C)C(=O)Nc1nnc(-c2ccc3c(c2)CCCC3)o1`: the inhibition is 92.3% (active). With `Oc1ccc(F)cc1C1=NNC(c2ccc(Cl)cc2)C1` (stereo not given), the inhibition is 60.6% (active).
